Results taken from PubChem BioAssay AID488857 (Sanford-Burnham Center for Chemical Genomics, 2010).
Among all 1,400 compounds or so, about 560 (40%) were called active. The set was probably picked from earlier hits. The list shows a part of the results. Values without a mark were called inactive.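 The calls were made as follows: active = mean inhibition over duplicate tests at 10 µM above 50%; inactive = the rest.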

Assay: ASC/caspase-1 reporter retest in S. cerevisiae at one dose, specificity check for NALP1 project (AID 488857)
Settings: S. cerevisiae ASC/Caspase-1, beta-galactosidase luminescence, 24 h; at 10 µM; hits give high values

SMILES | inhibition
CC[n+]1c(/C=C2\Sc3ccccc3N2C)ccc2cccc(C)c21 | 98.1% (active)
COc1cccc(F)c1C(C[N+](=O)[O-])c1c(N)n(C)c(=O)n(C)c1=O (stereo unspecified) | 97.7% (active)
N#Cc1cccc(N=Cc2c(O)ccc3ccccc23)c1 | 30.4%
O=C(N1CCN(c2ccccn2)CC1)C(Cl)(Cl)Cl | 63.7% (active)
O=C(CCNc1n[nH]c(=O)[nH]c1=O)N/N=C/c1ccc(C(F)(F)F)cc1 | 23.2%
O=C(Nc1cccnc1)Nc1ccc2c(c1)OCO2 | 43.5%
Cc1cc(=O)n2ccccc2c1C#N | 15.6%
O=C(NC(CO)Cc1ccc([N+](=O)[O-])cc1)C(Cl)Cl (stereo unspecified) | 34.8%
COC(=O)C1(C(C[N+](=O)[O-])c2ccc(C)cc2)C(=O)NCC1c1ccco1 (stereo unspecified) | 49%
COc1ccc(N2C(=O)C3[C@@H](C2=O)C2(Cl)C(Cl)=C(Cl)C3(Cl)C2(OC)OC)cc1 (stereo partly specified) | 50.2% (active)
Cc1nc2cc(-c3ccc(Cl)cc3)nn2c(C)c1CCC(=O)NC(C)c1ccc2c(c1)OCCO2 (stereo unspecified) | 49%
Nc1ccc(C(=O)Nc2nc3ccccc3s2)cc1 | 75.4% (active)
OC(CN1CCCCC1)Cn1c2ccc(Cl)cc2c2cc(Cl)ccc21 (stereo unspecified) | 49%
Cc1ccc(C(=O)/C=C/c2cn(CC(O)CN3CCOCC3)c3ccccc23)cc1 (stereo unspecified) | 52.7% (active)
Cc1cccc(C)c1C(OCCN(C)C)C1CCCCC1 (stereo unspecified) | 35.5%
CNC(CC(=O)c1ccc([N+](=O)[O-])cc1)C(Cl)(Cl)Cl (stereo unspecified) | 69.4% (active)
Cc1cccc(N/C=C/C(=C(C#N)C#N)N(C)C)c1 | 38.1%
CS(=O)(=O)N(Cc1ccccc1)c1ccc(C(=O)Nc2cccnc2)cc1 | 36%
Nc1[nH]c(=O)ncc1F | 81.2% (active)
CC(C)Oc1ccc2c(=O)c(-c3ccccc3)coc2c1 | 73.6% (active)
COc1ccc(-c2nc3c(c(=O)[nH]c(=O)n3Cc3ccccc3)n2C)cc1 | 41%
COC(=O)/C(=N/Nc1ccc(C)cc1)N1CCCc2ccccc21 | 40.6%
O=C1C=CC(=O)N1c1ccc(N2CCCCC2)cc1 | 68.2% (active)
Cc1cc(N/N=C/c2ccccc2Cl)nc(NCc2ccccc2)n1 | 52.2% (active)
Cc1ccc2nc(Cl)c(C3CC(c4cccs4)=NN3C(=O)CCCC(=O)O)cc2c1 (stereo unspecified) | 30.2%
CCOC(=O)c1ccc(NC(=O)CC2Sc3ncnn3C2=O)cc1 (stereo unspecified) | 64.7% (active)

SMILES | inhibition
Cc1cc(C)cc(NS(=O)(=O)c2ccc(NC(=S)NC(=O)c3ccc(Br)o3)cc2)c1 | 43.1%
COc1ccc(C2SCC(=O)N2CCCN(C)C)cc1 (stereo unspecified) | 39.6%
CCCCOc1ccc(CSC2=NCCN2)cc1[N+](=O)[O-] | 40.1%
O=C(Oc1ccc(/C=N/NC(=O)c2ccccc2O)cc1)c1ccccc1 | 34.4%
CSc1cc(N2CCOCC2)nc(-c2ccccc2Cl)n1 | 74.1% (active)
O=C(CCSc1nc2cc(Cl)ccc2o1)N1CCOCC1 | 32.5%
COc1ccc2cc(/C=N/O)c(Cl)nc2c1 | 55% (active)
CCCCn1cnc2c1c(=O)[nH]c(=O)n2CCCC | 7.55%
COc1ccccc1N1CCN(CCCCOc2cccc3ccccc23)CC1 | 63.3% (active)
CN(c1ccccc1)c1ccc(/C=C/[N+](=O)[O-])cc1 | 96.7% (active)
Nc1c2c(nc3sc4c(c13)CCCC4)CCCCCC2 | 48.9%
COc1ccc(-c2nc3cnccn3c2Nc2ccc(C)cc2)cc1 | 37.3%
CC(C)NC(=O)CCCOc1ccc(Cl)cc1Cl | 48.5%
O=CC1=C(c2ccccc2)Oc2ccccc2O1 | 93.3% (active)
CC(=O)/C=C/n1c(=S)oc2ccccc21 | 23.2%
CCCc1[nH]n(-c2nc3ccccc3s2)c(=O)c1C=NCC(C)C | 78% (active)
Cc1ccc(N2C(=N)/C(=C3/Nc4ccccc4S3)C(c3ccccc3)C2=O)cc1 (stereo unspecified) | 38.5%
Cc1ccc2nc(NC(=O)c3ccc4ncsc4c3)sc2c1 | 12.6%
COCCn1c(SCC(=O)NC(=O)NC(C)(C)C)nc2ccccc21 | 40.6%
O=C(COC(=O)c1ccc(-c2ccc([N+](=O)[O-])cc2)o1)NC(=O)NC1CCCCC1 | 46.6%
CCCN1CCN(CCCNC(=O)CCNC(=O)Cn2ccc3ccccc3c2=O)CC1 | 35.4%
CN(C)c1ccc(O)c2c1CC1CC3[C@@H](N(C)C)C(=O)C(C(N)=O)=C(O)[C@]3(O)C(=O)C1=C2O (stereo partly specified) | 31.9%
COC(=O)c1cc(OC)c(OC)cc1NC(=S)N1CCN(c2ccccc2)CC1 | 39.1%
O=C1/C(=C/c2cccnc2)SC(=S)N1C1CCS(=O)(=O)C1 (stereo unspecified) | 32.4%
CN1C(=O)CSc2ccc(NC(=O)N3CCN(c4ccccn4)CC3)cc21 | 40.5%
